Test results published in the supplement of paper PMC7411054.

Key:
Settings in all cases: treatment time: 24 h
A549-ACTB-RAB5A [1] = assay: lowest phenotypically active concentration; higher = less potent
Outline: (§1)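 Four wells per concentration (0.3, 1, 3 or 9 µM) were treated for 24 h in each of fifteen gene-edited reporter lines from A549, HepG2 and WPMY1 cells, then imaged live. After normalising live-cell features to solvent control wells, deviation was defined as ≥3 of 4 wells lying past the 95th percentile of control Euclidean distances. Reproducibility was defined as a median replicate Pearson correlation above the 95th percentile of non-replicates. Both had to hold for phenotypic activity.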

A549-CANX-COX4 [2] = assay: as above
Outline: as §1

A549-GM130-SQSTM1 [3] = assay: as above
Outline: as §1

A549-TP53BP1-CLTA [4] = assay: as above
Outline: as §1

A549-TUBA1B-RELA [5] = assay: as above
Outline: as §1

HepG2-GM130-SQSTM1 [6] = assay: as above
Outline: as §1

A549-ACTB-RAB5A [7] = assay: phenotypically active (imaging signature differs from DMSO and reproducible) at any of 0.3-9 uM (binary (1 = active, 0 = inactive)); higher = active
Outline: as §1

A549-CANX-COX4 [8] = assay: as above
Outline: as §1

A549-GM130-SQSTM1 [9] = assay: as above
Outline: as §1

A549-TP53BP1-CLTA [10] = assay: as above
Outline: as §1

A549-TUBA1B-RELA [11] = assay: as above
Outline: as §1

HepG2-ACTB-RAB5A = assay: as above
Outline: as §1

HepG2-CANX-COX4 = assay: as above
Outline: as §1

HepG2-GM130-SQSTM1 [12] = assay: as above
Outline: as §1

HepG2-TP53BP1-CLTA = assay: as above
Outline: as §1

HepG2-TUBA1B-RELA = assay: as above
Outline: as §1

WPMY1-CANX-COX4 = assay: as above
Outline: as §1

WPMY1-GM130-SQSTM1 = assay: as above
Outline: as §1

WPMY1-TP53BP1-CLTA = assay: as above
Outline: as §1

WPMY1-TUBA1B-RELA = assay: as above
Outline: as §1

Row | SMILES | lowest phenotypically active concentration (A549-ACTB-RAB5A [1]) [µM] | lowest phenotypically active concentration (A549-CANX-COX4 [2]) [µM] | lowest phenotypically active concentration (A549-GM130-SQSTM1 [3]) [µM] | lowest phenotypically active concentration (A549-TP53BP1-CLTA [4]) [µM] | lowest phenotypically active concentration (A549-TUBA1B-RELA [5]) [µM] | lowest phenotypically active concentration (HepG2-GM130-SQSTM1 [6]) [µM] | phenotypically active (A549-ACTB-RAB5A [7]) | phenotypically active (A549-CANX-COX4 [8]) | phenotypically active (A549-GM130-SQSTM1 [9]) | phenotypically active (A549-TP53BP1-CLTA [10]) | phenotypically active (A549-TUBA1B-RELA [11]) | phenotypically active (HepG2-ACTB-RAB5A) | phenotypically active (HepG2-CANX-COX4) | phenotypically active (HepG2-GM130-SQSTM1 [12]) | phenotypically active (HepG2-TP53BP1-CLTA) | phenotypically active (HepG2-TUBA1B-RELA) | phenotypically active (WPMY1-CANX-COX4) | phenotypically active (WPMY1-GM130-SQSTM1) | phenotypically active (WPMY1-TP53BP1-CLTA) | phenotypically active (WPMY1-TUBA1B-RELA)
1 | O=C(NOC[C@H](O)CO)c1ccc(F)c(F)c1Nc1ccc(I)cc1F | ≤ 0.3 | 1 | ≤ 0.3 | ≤ 0.3 | 1 | ≤ 0.3 | 1 (active) | 1 (active) | 1 (active) | 1 (active) | 1 (active) | 1 (active) | 1 (active) | 1 (active) | 1 (active) | 1 (active) | 0 (inactive) | 1 (active) | 1 (active) | 0 (inactive)
2 | N#CC[C@@H](C1CCCC1)n1cc(-c2ncnc3[nH]ccc23)cn1 [ruxolitinib-(S)] | 3 | 9 | 9 | 9 | 9 | 9 | 1 (active) | 1 (active) | 1 (active) | 1 (active) | 1 (active) | 0 (inactive) | 1 (active) | 1 (active) | 1 (active) | 1 (active) | 1 (active) | 0 (inactive) | 0 (inactive) | 1 (active)
3 | CO[C@H]1C[C@@H]2CC[C@@H](C)[C@@](O)(O2)C(=O)C(=O)N2CCCC[C@H]2C(=O)O[C@H]([C@H](C)C[C@@H]2CC[C@@H](OC(=O)C(C)(CO)CO)[C@H](OC)C2)CC(=O)[C@H](C)C=C(C)[C@@H](O)[C@@H](OC)C(=O)[C@H](C)C[C@H](C)C=CC=CC=C1C [Temsirolimus] | ≤ 0.3 | ≤ 0.3 | ≤ 0.3 | 3 | ≤ 0.3 | ≤ 0.3 | 1 (active) | 1 (active) | 1 (active) | 1 (active) | 1 (active) | 1 (active) | 1 (active) | 1 (active) | 1 (active) | 1 (active) | 1 (active) | 1 (active) | 1 (active) | 1 (active)
4 | CC(C)CNc1nc(-c2cccc3ncccc23)cn2c(-c3ccc(C(=O)NC4CC4)cc3)cnc12 | ≤ 0.3 | 1 | ≤ 0.3 | 1 | ≤ 0.3 | 1 | 1 (active) | 1 (active) | 1 (active) | 1 (active) | 1 (active) | 1 (active) | 1 (active) | 1 (active) | 1 (active) | 1 (active) | 0 (inactive) | 1 (active) | 1 (active) | 0 (inactive)
5 | CC(C)(C)c1cc(NC(=O)Nc2ccc(-c3cn4c(n3)sc3cc(OCCN5CCOCC5)ccc34)cc2)no1 [quizartinib] | 3 | 3 | 1 | 3 | 3 | 3 | 1 (active) | 1 (active) | 1 (active) | 1 (active) | 1 (active) | 1 (active) | 0 (inactive) | 1 (active) | 0 (inactive) | 1 (active) | 1 (active) | 1 (active) | 1 (active) | 1 (active)
6 | CCN(CC)CCNc1ccc(CO)c2sc3ccccc3c(=O)c12 [hycanthone] | 9 | 9 | 9 | 9 | 9 | 9 | 1 (active) | 1 (active) | 1 (active) | 1 (active) | 1 (active) | 1 (active) | 0 (inactive) | 1 (active) | 1 (active) | 1 (active) | 1 (active) | 1 (active) | 1 (active) | 1 (active)
7 | CNc1nc(-c2ccc3c(N)n[nH]c3c2)cc(N2C[C@@H](C(=O)NC3CCCCC3)CC[C@H]2C)n1 | 1 | 3 | 1 | 3 | 3 | 3 | 1 (active) | 1 (active) | 1 (active) | 1 (active) | 1 (active) | 0 (inactive) | 1 (active) | 1 (active) | 1 (active) | 1 (active) | 1 (active) | 1 (active) | 1 (active) | 1 (active)
8 | COc1cc2c(cc1O)CC[C@@H]1[C@@H]2CC[C@]2(C)[C@@H](O)CC[C@@H]12 [2-methoxyestradiol] | 1 | 1 | 1 | 1 | 1 | 3 | 1 (active) | 1 (active) | 1 (active) | 1 (active) | 1 (active) | 1 (active) | 1 (active) | 1 (active) | 1 (active) | 1 (active) | 1 (active) | 0 (inactive) | 1 (active) | 1 (active)
9 | CN(C)C(=O)C(CCN1CCC(O)(c2ccc(Cl)cc2)CC1)(c1ccccc1)c1ccccc1 [loperamide] | 3 | 9 | 9 | 9 | 3 | 9 | 1 (active) | 1 (active) | 1 (active) | 1 (active) | 1 (active) | 1 (active) | 0 (inactive) | 1 (active) | 1 (active) | 1 (active) | 1 (active) | 1 (active) | 1 (active) | 1 (active)
10 | CN1CCN([C@H]2CC[C@H](n3cc(-c4ccc(Oc5ccccc5)cc4)c4c(N)ncnc43)CC2)CC1 | ≤ 0.3 | 1 | ≤ 0.3 | ≤ 0.3 | ≤ 0.3 | ≤ 0.3 | 1 (active) | 1 (active) | 1 (active) | 1 (active) | 1 (active) | 1 (active) | 1 (active) | 1 (active) | 1 (active) | 1 (active) | 0 (inactive) | 1 (active) | 1 (active) | 1 (active)
